# Laboratory results reported in PubChem BioAssay (EPA / NIEHS).
# The source made the active and inactive calls. How the source made its calls: active means hit-call score of the fitted dose curve at least 0.9, where 1 is the maximum; inactive means score below 0.9.
# Key:
# [1] = ATG_ISRE_CIS: Attagene CIS-FACTORIAL HepG2 Assay for human Interferon Regulatory Factor 1 (IRF1) binding to an Interferon-Stimulated Response Element (ISRE) (AID 2282948); settings: HepG2 ISRE cis-reporter (Attagene), mRNA transcription readout; actives raise or lower the signal
# Method in brief: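 Quantitation relies on labelled RT-PCR fragments separated by capillary electrophoresis. Human HepG2 cells bearing cis-promoter reporter constructs were treated 24 h; DMSO served as baseline for bidirectional fitting.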
# [2] = ATG_M_06_CIS: Attagene CIS-FACTORIAL HepG2 Assay for M06 Transcription Factor (Internal Marker) (AID 2282950); settings: HepG2 Attagene CIS-FACTORIAL M06 internal marker reporter; actives raise or lower the signal
# Method in brief: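 Internal background marker within multiplexed cis-reporter HepG2 system. Cells transiently transfected, dosed 24 h; reporter mRNA measured by RT-PCR, HpaI digestion and capillary electrophoresis. Bidirectional fit relative to DMSO.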
# [3] = target: Hypoxia-inducible factor 1-alpha (Homo sapiens) (UniProt Q16665); test: ATG_HIF1a_CIS: Attagene CIS-FACTORIAL HepG2 Assay for human Hypoxia Inducible Factor 1 (HIF1A) (AID 2282951); settings: HepG2 Attagene cis-factorial HIF1a reporter transcription; actives raise or lower the signal
# Sequence of Hypoxia-inducible factor 1-alpha (Homo sapiens) (Q16665 whole entry, looked up): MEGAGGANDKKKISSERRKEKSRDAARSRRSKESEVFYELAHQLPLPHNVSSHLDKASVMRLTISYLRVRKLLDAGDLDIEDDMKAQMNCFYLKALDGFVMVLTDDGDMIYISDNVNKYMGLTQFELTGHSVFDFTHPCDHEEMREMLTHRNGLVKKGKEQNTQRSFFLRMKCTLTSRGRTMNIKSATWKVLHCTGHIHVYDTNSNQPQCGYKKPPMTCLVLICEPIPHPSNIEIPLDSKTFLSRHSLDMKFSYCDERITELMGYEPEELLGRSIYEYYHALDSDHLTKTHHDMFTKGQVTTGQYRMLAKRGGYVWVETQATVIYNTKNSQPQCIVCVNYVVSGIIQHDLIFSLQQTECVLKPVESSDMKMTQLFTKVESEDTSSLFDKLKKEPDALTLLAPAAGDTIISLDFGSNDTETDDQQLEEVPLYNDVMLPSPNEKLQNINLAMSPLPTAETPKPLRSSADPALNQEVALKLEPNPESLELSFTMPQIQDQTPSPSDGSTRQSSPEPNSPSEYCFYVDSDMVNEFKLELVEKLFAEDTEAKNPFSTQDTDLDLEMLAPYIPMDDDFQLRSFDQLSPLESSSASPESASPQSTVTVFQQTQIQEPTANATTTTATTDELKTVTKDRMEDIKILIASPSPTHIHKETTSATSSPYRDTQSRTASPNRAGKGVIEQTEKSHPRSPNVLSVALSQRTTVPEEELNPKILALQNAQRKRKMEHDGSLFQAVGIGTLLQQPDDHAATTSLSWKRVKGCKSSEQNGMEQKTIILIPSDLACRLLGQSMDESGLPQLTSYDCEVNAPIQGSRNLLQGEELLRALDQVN
# Method in brief: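 After 24 h chemical exposure of reporter-transfected HepG2 cells, reporter cDNA was PCR-amplified, labelled by 6-FAM primer extension (2 min 95 C, 20 s 68 C, 10 min 72 C), HpaI-cut (2 h, 37 C) and analysed by CE.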
# [4] = target: Hepatocyte nuclear factor 6 (Homo sapiens) (UniProt Q9UBC0); test: ATG_HNF6_CIS: Attagene CIS-FACTORIAL HepG2 Assay for human Hepatocyte Nuclear Factor 6 (HNF6) (AID 2282952); settings: HepG2 Attagene cis-factorial HNF6 reporter transcription; actives raise or lower the signal
# Sequence of Hepatocyte nuclear factor 6 (Homo sapiens) (Q9UBC0 whole entry, looked up, the tested form may be a part): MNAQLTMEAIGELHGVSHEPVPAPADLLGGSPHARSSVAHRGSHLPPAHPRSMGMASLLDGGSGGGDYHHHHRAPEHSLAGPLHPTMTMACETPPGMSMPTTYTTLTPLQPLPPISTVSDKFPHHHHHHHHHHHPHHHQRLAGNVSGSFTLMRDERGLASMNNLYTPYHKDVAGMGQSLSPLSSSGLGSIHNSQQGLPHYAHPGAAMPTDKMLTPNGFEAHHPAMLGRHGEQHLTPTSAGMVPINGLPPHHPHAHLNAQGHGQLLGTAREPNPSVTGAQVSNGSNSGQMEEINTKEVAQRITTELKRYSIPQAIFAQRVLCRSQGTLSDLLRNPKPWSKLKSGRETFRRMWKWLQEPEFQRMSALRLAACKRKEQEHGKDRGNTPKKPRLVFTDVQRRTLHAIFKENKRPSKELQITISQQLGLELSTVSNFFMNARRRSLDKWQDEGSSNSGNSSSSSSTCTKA
# Method in brief: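 HepG2 cells transiently transfected with cis-element-driven multiplexed reporter units measuring endogenous transcription factor activity. After 24 h exposure, reporter mRNA quantified by RT-PCR, FAM-labelled fragments and capillary electrophoresis; bidirectional fitting versus DMSO.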
# [5] = target: Heat shock factor protein 1 (Homo sapiens) (UniProt Q00613); test: ATG_HSE_CIS: Attagene CIS-FACTORIAL HepG2 Assay for human Heat Shock Transcription Factor 1 (HSE) (AID 2282953); settings: HepG2 HSE cis-reporter, Attagene RNA transcription; actives raise or lower the signal
# Sequence of Heat shock factor protein 1 (Homo sapiens) (Q00613 whole entry, looked up): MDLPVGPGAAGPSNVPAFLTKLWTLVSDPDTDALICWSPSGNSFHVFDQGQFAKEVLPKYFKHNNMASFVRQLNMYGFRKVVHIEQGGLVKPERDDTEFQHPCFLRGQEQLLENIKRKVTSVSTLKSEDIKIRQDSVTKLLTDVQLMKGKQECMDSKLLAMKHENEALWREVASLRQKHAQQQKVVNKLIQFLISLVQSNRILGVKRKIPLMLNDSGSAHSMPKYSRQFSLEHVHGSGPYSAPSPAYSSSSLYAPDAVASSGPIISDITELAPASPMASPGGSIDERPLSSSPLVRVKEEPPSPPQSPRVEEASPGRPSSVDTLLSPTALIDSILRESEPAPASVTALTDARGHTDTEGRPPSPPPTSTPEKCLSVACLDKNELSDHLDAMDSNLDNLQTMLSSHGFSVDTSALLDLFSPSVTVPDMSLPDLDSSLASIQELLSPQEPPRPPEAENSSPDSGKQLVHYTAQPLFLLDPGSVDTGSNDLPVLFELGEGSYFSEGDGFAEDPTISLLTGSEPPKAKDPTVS
# Method in brief: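 HepG2 cells transfected with cis-promoter reporter units sensing endogenous transcription factor activity; reporter mRNA quantified 24 h post-dose by RT-PCR and capillary electrophoresis of 6-FAM-labelled products. Bidirectional fitting against DMSO.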
# [6] = ATG_MRE_CIS: Attagene CIS-FACTORIAL HepG2 Assay for human Metal Responsive Element (MRE) (AID 2282954); settings: HepG2 MRE cis-reporter transcription, Attagene multiplex; actives raise or lower the signal
# Method in brief: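 Step one: transfect HepG2 with cis-regulated reporter units. Step two: dose 24 h. Step three: isolate RNA, RT-PCR, 6-FAM label, HpaI digest, capillary electrophoresis. Fit bidirectionally to DMSO.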
# [7] = target: Paired box protein Pax-6 (Homo sapiens) (UniProt P26367); test: ATG_Pax6_CIS: Attagene CIS-FACTORIAL HepG2 Assay for human Paired Box 6 (PAX6) (AID 2282956); settings: HepG2 CIS-FACTORIAL PAX6 reporter transcription, RNA readout; actives raise or lower the signal
# Sequence of Paired box protein Pax-6 (Homo sapiens) (P26367 whole entry, looked up): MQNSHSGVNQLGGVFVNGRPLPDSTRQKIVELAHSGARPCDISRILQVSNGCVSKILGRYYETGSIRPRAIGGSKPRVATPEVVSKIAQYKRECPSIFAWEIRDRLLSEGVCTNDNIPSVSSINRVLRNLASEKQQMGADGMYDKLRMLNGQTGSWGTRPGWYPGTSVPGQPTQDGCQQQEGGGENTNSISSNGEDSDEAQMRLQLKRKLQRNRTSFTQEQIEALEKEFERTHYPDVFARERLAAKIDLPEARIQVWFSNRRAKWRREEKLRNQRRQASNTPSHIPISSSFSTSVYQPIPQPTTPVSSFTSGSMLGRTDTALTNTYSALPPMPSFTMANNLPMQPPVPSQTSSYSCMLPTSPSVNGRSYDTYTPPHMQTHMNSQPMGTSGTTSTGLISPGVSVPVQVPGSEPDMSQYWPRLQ
# Method in brief: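 After twenty-four hours of chemical exposure, transfected HepG2 cells are harvested for RNA. Cis-promoter reporter transcripts are amplified, fluorescently labelled and sized by capillary electrophoresis, with gain and loss of signal scored against DMSO.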
# [8] = ATG_PXRE_CIS: Attagene CIS-FACTORIAL HepG2 Assay for human Pregnane X Receptor Element (PXRE) (AID 2282957); settings: HepG2 Attagene CIS-FACTORIAL PXRE reporter, mRNA; actives raise or lower the signal
# Method in brief: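 HepG2 cells transiently transfected with cis-element-driven multiplexed reporter units; after 24 h chemical exposure, reporter mRNA measured by RT-PCR, 6-FAM labelling, HpaI digestion and capillary electrophoresis. Bidirectional fitting relative to DMSO.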
# [9] = ATG_PPRE_CIS: Attagene CIS-FACTORIAL HepG2 Assay for human Peroxisome Proliferator-activated Response Element (PPRE) (AID 2282958); settings: HepG2 PPRE cis-element reporter, Attagene transcription factor profiling; actives raise or lower the signal
# Method in brief: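 PPRE activity in HepG2: transient cis-reporter transfection, 24 h compound incubation, reporter mRNA by RT-PCR and CE fluorescence; gain/loss fitted against DMSO.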
# [10] = ATG_RORE_CIS: Attagene CIS-FACTORIAL HepG2 Assay for human RAR-related Orphan Receptor Element (RORE) (AID 2282959); settings: HepG2 Attagene cis-factorial RORE reporter, mRNA; actives raise or lower the signal
# Method in brief: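 A 24-hour exposure of transfected HepG2 hepatoma cells precedes RNA isolation and reporter RT-PCR. Labeled products are digested with HpaI and resolved by capillary electrophoresis, with gain or loss of signal scored relative to DMSO.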
# [11] = ATG_Sox_CIS: Attagene CIS-FACTORIAL HepG2 Assay for human SRY-box transcription factor (SOX) (AID 2282960); settings: HepG2 Attagene cis-factorial SOX reporter, mRNA; actives raise or lower the signal
# Method in brief: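 HepG2, cis reporter units, 24 h exposure. Reporter mRNA: RT-PCR → FAM labelling → HpaI → CE fluorescence. Bidirectional fit vs DMSO.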
# [12] = ATG_SREBP_CIS: Attagene CIS-FACTORIAL HepG2 Assay for human Sterol Regulatory Element Binding (SREBP) (AID 2282962); settings: HepG2 Attagene cis-factorial SREBP reporter, mRNA; actives raise or lower the signal
# Method in brief: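 Twenty-four hours after chemical dosing of transfected HepG2 cultures, reporter RNA was converted to cDNA, amplified, end-labelled with 6-FAM and resolved by capillary electrophoresis. Responses were fitted relative to DMSO.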
# [13] = target: Signal transducer and activator of transcription 3 (Homo sapiens) (UniProt P40763); test: ATG_STAT3_CIS: Attagene CIS-FACTORIAL HepG2 Assay for human Signal Transducer and Activator of Transcription 3 (STAT3) (AID 2282963); settings: HepG2, Attagene cis-factorial STAT3 reporter transcription; actives raise or lower the signal
# Sequence of Signal transducer and activator of transcription 3 (Homo sapiens) (P40763 whole entry, looked up): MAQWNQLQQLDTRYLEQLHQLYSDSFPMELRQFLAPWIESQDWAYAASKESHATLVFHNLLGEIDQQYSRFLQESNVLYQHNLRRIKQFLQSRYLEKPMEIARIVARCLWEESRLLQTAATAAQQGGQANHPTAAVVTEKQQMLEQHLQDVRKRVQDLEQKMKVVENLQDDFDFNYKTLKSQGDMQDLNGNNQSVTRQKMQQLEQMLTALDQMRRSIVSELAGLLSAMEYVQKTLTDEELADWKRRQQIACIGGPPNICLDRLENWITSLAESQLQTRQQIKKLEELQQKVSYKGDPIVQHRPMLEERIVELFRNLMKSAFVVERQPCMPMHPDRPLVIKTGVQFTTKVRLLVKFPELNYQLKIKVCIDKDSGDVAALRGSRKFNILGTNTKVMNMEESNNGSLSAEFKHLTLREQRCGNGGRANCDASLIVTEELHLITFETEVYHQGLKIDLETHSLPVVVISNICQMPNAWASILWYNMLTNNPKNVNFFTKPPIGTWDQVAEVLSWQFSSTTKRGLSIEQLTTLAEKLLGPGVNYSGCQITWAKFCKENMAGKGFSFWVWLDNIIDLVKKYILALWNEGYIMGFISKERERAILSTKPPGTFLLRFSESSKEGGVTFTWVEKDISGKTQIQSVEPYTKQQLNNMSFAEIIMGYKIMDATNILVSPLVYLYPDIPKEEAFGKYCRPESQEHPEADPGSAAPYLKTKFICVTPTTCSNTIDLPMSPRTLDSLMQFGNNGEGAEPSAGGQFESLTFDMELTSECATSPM
# Method in brief: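 Transcript-level reporter assay. HepG2 transient MRTU transfection, 24 h exposure, fluorescence detection after RT-PCR and CE; DMSO baseline.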
# [14] = ATG_TA_CIS: Attagene CIS-FACTORIAL HepG2 Assay for human TA Basal Promoter (AID 2282964); settings: HepG2 Attagene CIS-factorial TA basal promoter reporter; actives raise or lower the signal
# Method in brief: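 HepG2 cells transiently transfected with multiple reporter units under cis promoter elements, reporting endogenous transcription factor activity; this endpoint tracks the TA basal promoter as background control. Reporter mRNA after 24 h dosing measured by RT-PCR/capillary electrophoresis; bidirectional fits versus DMSO.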
# [15] = ATG_TCF_b_cat_CIS: Attagene CIS-FACTORIAL HepG2 Assay for human T-Cell-Factor with beta-catenin (TCF/b-cat) (AID 2282965); settings: HepG2 TCF/beta-catenin cis-reporter transcription, actives raise or lower the signal
# Method in brief: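 HepG2 cells transiently transfected with multiple cis-promoter-regulated reporter transcription units, so endogenous transcription factor activity is measured. Reporter mRNA read 24 hours after dosing by RT-PCR, fluorescent labelling and capillary electrophoresis; bidirectional fitting against DMSO.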
# [16] = ATG_M_32_CIS: Attagene CIS-FACTORIAL HepG2 Assay for M32 Transcription Factor (Internal Marker) (AID 2282949); settings: HepG2 Attagene cis-factorial M32 reporter, mRNA; actives raise or lower the signal;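 further: background control marker of the multiplexed CIS panel rather than a real target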
# Method in brief: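 Fluorescent capillary electrophoresis peaks of HpaI-digested, FAM-labelled RT-PCR reporter products give the signal. Source: transiently transfected human liver HepG2 cells, 24 h after chemical dosing; bidirectional fitting against DMSO.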
# [17] = target: Transcription factor Sp1 (Homo sapiens) (UniProt P08047); test: ATG_Sp1_CIS: Attagene CIS-FACTORIAL HepG2 Assay for human Specificity Protein 1 (Sp1) (AID 2282961); settings: HepG2 Sp1 cis-reporter transcription, actives raise or lower the signal
# Sequence of Transcription factor Sp1 (Homo sapiens) (P08047 whole entry, looked up, the tested form may be a part): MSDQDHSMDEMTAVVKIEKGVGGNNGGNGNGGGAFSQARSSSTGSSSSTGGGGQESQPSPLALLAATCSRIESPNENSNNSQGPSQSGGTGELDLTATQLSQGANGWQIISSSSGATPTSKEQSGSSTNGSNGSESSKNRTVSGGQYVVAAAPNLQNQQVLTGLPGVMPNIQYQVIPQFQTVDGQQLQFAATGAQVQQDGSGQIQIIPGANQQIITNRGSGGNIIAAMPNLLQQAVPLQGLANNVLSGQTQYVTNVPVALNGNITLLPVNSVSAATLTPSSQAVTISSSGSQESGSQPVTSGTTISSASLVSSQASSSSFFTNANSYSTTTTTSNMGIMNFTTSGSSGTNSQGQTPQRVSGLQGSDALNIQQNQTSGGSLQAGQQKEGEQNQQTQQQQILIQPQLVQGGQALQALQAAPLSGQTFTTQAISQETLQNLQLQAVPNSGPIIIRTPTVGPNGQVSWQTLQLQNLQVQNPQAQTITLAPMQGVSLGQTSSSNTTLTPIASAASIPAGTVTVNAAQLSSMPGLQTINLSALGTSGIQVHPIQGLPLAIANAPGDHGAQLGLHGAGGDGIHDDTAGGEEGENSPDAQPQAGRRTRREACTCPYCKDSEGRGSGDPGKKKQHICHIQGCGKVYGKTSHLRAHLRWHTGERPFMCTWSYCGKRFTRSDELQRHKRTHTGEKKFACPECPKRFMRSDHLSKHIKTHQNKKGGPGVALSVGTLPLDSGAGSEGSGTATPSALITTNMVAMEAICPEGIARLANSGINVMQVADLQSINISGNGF
# Method in brief: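 Liver-derived HepG2 cells, cis-element reporter library, 24 h treatment; RNA isolated, cDNA amplified with reporter-specific primers, FAM-labeled fragments sized on capillary analyzer. DMSO baseline, bidirectional curve fit.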
# [18] = ATG_GRE_CIS: Attagene CIS-FACTORIAL HepG2 Assay for human Glucocorticoid Response Elements (GRE) (AID 2282947); settings: HepG2 GRE cis-reporter, Attagene multiplex mRNA; actives raise or lower the signal
# Method in brief: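 Following 24 h chemical exposure of transiently transfected HepG2 cells, total RNA was reverse-transcribed and reporter cDNA amplified, fluorescently labelled and sized by capillary electrophoresis. Signal gain or loss was fitted relative to DMSO vehicle.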
# [19] = ATG_PBREM_CIS: Attagene CIS-FACTORIAL HepG2 Assay for human Phenobarbital-responsive Enhancer Module (PBREM) (AID 2282955); settings: HepG2 PBREM cis-reporter, Attagene multiplexed transcription; actives raise or lower the signal
# Method in brief: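 Measures endogenous factor action on a phenobarbital-responsive enhancer module. HepG2 transiently carrying cis reporters, 24 h treatment, mRNA read-out by RT-PCR plus capillary electrophoresis.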
smiles,measurement,setting,value
CCCCCCCCSC(=O)Oc1cc(Cl)nnc1-c1ccccc1,AC50,[1],164 µM (active)
same,outcome,[2],inactive
same,outcome,[3],inactive
same,outcome,[4],inactive
same,outcome,[5],inactive
same,outcome,[6],inactive
same,AC50,[7],146 µM (active)
same,AC50,[8],27.1 µM (active)
same,outcome,[9],inactive
same,outcome,[10],inactive
same,outcome,[11],inactive
same,outcome,[12],inactive
same,outcome,[13],inactive
same,AC50,[14],124 µM (active)
same,AC50,[15],170 µM (active)
CCCCC(CC)CO[N+](=O)[O-] (stereo unspecified),outcome,[1],inactive
same,outcome,[16],inactive
same,outcome,[2],inactive
same,AC50,[3],4.37 µM (active)
same,AC50,[4],151 µM (active)
same,outcome,[5],inactive
same,outcome,[6],inactive
same,outcome,[7],inactive
same,outcome,[8],inactive
same,outcome,[9],inactive
same,AC50,[10],99.5 µM (active)
same,outcome,[11],inactive
same,outcome,[17],inactive
same,outcome,[12],inactive
same,outcome,[13],inactive
same,outcome,[14],inactive
same,outcome,[15],inactive
CNC,outcome,[1],inactive
same,outcome,[16],inactive
same,outcome,[2],inactive
same,outcome,[3],inactive
same,outcome,[4],inactive
same,outcome,[5],inactive
same,outcome,[6],inactive
same,outcome,[7],inactive
same,outcome,[8],inactive
same,outcome,[9],inactive
same,outcome,[10],inactive
same,outcome,[11],inactive
same,outcome,[17],inactive
same,outcome,[12],inactive
same,outcome,[13],inactive
same,outcome,[15],inactive
O=C1C(Cl)=C(Cl)C(=O)c2ccccc21,outcome,[18],inactive
same,outcome,[1],inactive
same,outcome,[2],inactive
same,outcome,[3],inactive
same,outcome,[4],inactive
same,AC50,[5],13.6 µM (active)
same,outcome,[7],inactive
same,outcome,[9],inactive
same,outcome,[10],inactive
same,outcome,[12],inactive
same,outcome,[13],inactive
same,outcome,[15],inactive
COc1cccc(C=O)c1,outcome,[18],inactive
same,outcome,[1],inactive
same,outcome,[2],inactive
same,outcome,[3],inactive
same,outcome,[4],inactive
same,outcome,[5],inactive
same,outcome,[7],inactive
same,outcome,[9],inactive
same,outcome,[10],inactive
same,outcome,[11],inactive
same,outcome,[12],inactive
same,outcome,[13],inactive
same,outcome,[14],inactive
same,outcome,[15],inactive
CC(C)c1cccc(C(C)C)c1O,outcome,[1],inactive
same,outcome,[16],inactive
same,outcome,[2],inactive
same,outcome,[4],inactive
same,outcome,[5],inactive
same,outcome,[6],inactive
same,outcome,[7],inactive
same,outcome,[9],inactive
same,outcome,[10],inactive
same,outcome,[11],inactive
same,outcome,[12],inactive
same,outcome,[13],inactive
same,outcome,[14],inactive
N#Cc1ccccn1,outcome,[1],inactive
same,outcome,[16],inactive
same,outcome,[2],inactive
same,outcome,[3],inactive
same,outcome,[4],inactive
same,outcome,[7],inactive
same,outcome,[8],inactive
same,outcome,[10],inactive
same,outcome,[11],inactive
same,outcome,[17],inactive
same,outcome,[12],inactive
same,outcome,[13],inactive
same,outcome,[14],inactive
c1ccc(N=NNc2ccccc2)cc1,outcome,[1],inactive
same,outcome,[16],inactive
same,outcome,[2],inactive
same,outcome,[3],inactive
same,outcome,[4],inactive
same,AC50,[5],151 µM (active)
same,AC50,[6],100 µM (active)
same,outcome,[19],inactive
same,AC50,[7],125 µM (active)
same,AC50,[9],21.7 µM (active)
same,outcome,[10],inactive
same,AC50,[11],145 µM (active)
same,AC50,[17],153 µM (active)
same,AC50,[12],136 µM (active)
same,outcome,[13],inactive
same,outcome,[14],inactive
NNC(=S)NN,outcome,[1],inactive
same,outcome,[16],inactive
same,outcome,[2],inactive
same,outcome,[3],inactive
same,outcome,[4],inactive
same,outcome,[5],inactive
same,outcome,[6],inactive
same,outcome,[7],inactive
same,outcome,[9],inactive
same,outcome,[10],inactive
same,outcome,[11],inactive
same,outcome,[17],inactive
same,outcome,[12],inactive
same,outcome,[13],inactive
same,outcome,[15],inactive
